The nature of assay [1]: inhibitors of TNFa-induced NFkB p65 translocation, primary screen, imaging, HUVEC, MLSMR starter and 10KST1 sets (AID 438;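 active = inhibition above 20% together with a positive visual image hit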;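 also: compound added about 3h40 before a 20 min TNFalpha stimulation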;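 as to inhibition: signal is the nuclear over cytoplasmic p65 intensity ratio per well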). As to conditions: HUVEC TNFa-induced p65 nuclear translocation; cell count: measured here: nuclei count (cytotoxicity indicator), at 2.08 µM; inhibition: at 2 µM, stronger effect = higher value, 0% TNFa-plus-vehicle, 100% no-TNFa wells.
Assay [2] can be described thus: reduction of polyQ htt aggregates in cells – imaging, exon1htt(103Q)mCFP cells, high-content imaging, primary screen (AID 483;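 active = visual image review flags a hit and inhibition of aggregation exceeds 20%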;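 also: compound exposure lasted 3 days before fixation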;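 as to nuclei count: percent of the per-plate median nuclei count of sample wells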). As to conditions: exon1htt(103Q)mCFP cell line, aggregate imaging, at 2 µM; inhibition of aggregation: stronger effect = higher value; nuclei count: measured here: cell count, toxicity.
The nature of assay [3]: endothelial E-selectin expression blockers – imaging, HUVEC, immunofluorescence, MLSMR starter and 10KST1 sets, primary screen (AID 487;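 active = visually confirmed hit in the image check and inhibition above 20%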;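 as to inhibition: signal is fraction of cell area covered by stained E-selectin grains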;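 as to nuclei count: 100% = median nuclei count of all wells on the same plate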). As to conditions: HUVEC TNFalpha-induced E-selectin immunofluorescence imaging, at 2 µM; inhibition: stronger effect = higher value; nuclei count: measured here: cell number, toxicity.
Assay [4] has as its target Voltage-gated potassium channel subunit beta-2 (Rattus norvegicus) (UniProt P62483). In words: inhibitors of rat Kvbeta2 reductase activity – biochemical, NADPH fluorescence, primary screen (AID 622;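 active = fluorescence slope higher than the sample average by over 3 SD, cut at about -0.22 in these data, passing the limit was not always enough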;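 also: slope of raw intensity against log time taken from 70 to 1610 s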). As to conditions: recombinant KvBeta, 4-cyanobenzaldehyde reduction, at 10 µM, stronger effect = higher value.
The target is the same in assay [5]. Put plainly: enhancers of rat Kvbeta2 NADPH turnover – biochemical, NADPH fluorescence, primary screen (AID 623;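 active = NADPH fluorescence slope more negative than the mean of all samples by about 3 SD, 99.7% confidence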;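 also: fluorescence intensity change per second fitted from 20 to 320 s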). As to conditions: Recombinant KvBeta, NADPH fluorescence decrease slope, 10 min; at 10 µM; stronger effect = lower value.
In assay [6] the target is Alpha-2C adrenergic receptor (Homo sapiens) (UniProt P18825). In words: compounds altering alpha2C-coupled GIRK flux – cell-based, HEK293 alpha2C/GIRK1/2, thallium flux, primary screen (AID 624;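 active = fluorescence slope after compound addition differing from the mean of all screened samples at 99.7% confidence, in either direction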;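 also: slope of fluorescence ratio to pre-addition baseline per second over 15 to 24 s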). As to conditions: thallium flux BTC fluorescence, at 10 µM, actives lie on both sides.
Sequence of Alpha-2C adrenergic receptor (Homo sapiens) (P18825 whole entry, looked up): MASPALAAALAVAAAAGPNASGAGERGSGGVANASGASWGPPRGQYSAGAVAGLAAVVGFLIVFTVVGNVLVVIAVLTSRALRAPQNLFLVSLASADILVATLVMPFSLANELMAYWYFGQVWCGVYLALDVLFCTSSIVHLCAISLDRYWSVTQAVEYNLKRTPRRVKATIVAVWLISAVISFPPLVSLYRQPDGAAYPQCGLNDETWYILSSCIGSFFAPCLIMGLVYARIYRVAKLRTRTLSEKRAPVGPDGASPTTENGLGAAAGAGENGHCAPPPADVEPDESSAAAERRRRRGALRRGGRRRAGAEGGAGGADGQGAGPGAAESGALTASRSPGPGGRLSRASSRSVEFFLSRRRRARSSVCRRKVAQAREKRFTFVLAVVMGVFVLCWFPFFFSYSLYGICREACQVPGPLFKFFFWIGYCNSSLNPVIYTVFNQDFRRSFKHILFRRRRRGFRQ
Assay [7] in a line: blockers of RIG-like receptor reporter activation – cell-based, Sendai virus stimulus, luciferase, 10K MLSCN set, TLR/RLR signaling modifier project, primary screen (AID 602276).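 Also: firefly luciferase from ISG56 promoter only with Renilla not read in this screen; 0% = Sendai virus plus DMSO and 100% = medium plus DMSO without virus.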 As to conditions: HEK293 RL24 IRF3 luciferase reporter, at 10 µM, stronger effect = higher value. (Reporter assays use an easily measured gene product as a stand-in for the process of interest.)
Assay [8] is described as follows: TLR3 IRF3 reporter activation blockers – cell-based, poly I:C stimulus, luciferase, 10K MLSCN set, primary screen (AID 602277;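 active = inhibition of the reporter signal at or above 50%; inactive = inhibition below 50%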). As to conditions: HEK293-TLR3 RL24 IRF3 luciferase reporter, at 10 µM, stronger effect = higher value.

The structures appear in SMILES notation. The source made the active and inactive calls.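 The calls were made as follows, unless noted: active = inhibition at or above 50% at 10 µM; inactive = inhibition below 50%.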

Sequence of Voltage-gated potassium channel subunit beta-2 (Rattus norvegicus) (P62483 whole entry, looked up): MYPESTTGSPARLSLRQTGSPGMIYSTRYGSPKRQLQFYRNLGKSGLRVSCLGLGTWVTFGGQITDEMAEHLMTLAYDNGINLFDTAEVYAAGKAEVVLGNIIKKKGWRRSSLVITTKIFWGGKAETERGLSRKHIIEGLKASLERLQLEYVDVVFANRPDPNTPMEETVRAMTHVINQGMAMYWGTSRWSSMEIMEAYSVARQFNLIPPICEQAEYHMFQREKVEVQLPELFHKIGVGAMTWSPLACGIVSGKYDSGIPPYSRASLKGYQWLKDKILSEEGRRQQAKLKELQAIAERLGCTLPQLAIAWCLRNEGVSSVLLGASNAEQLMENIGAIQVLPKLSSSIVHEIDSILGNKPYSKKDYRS

As to `COc1cc(C(O)c2nc3ccccc3n2C)cc(OC)c1OC` (centres undefined), the cell count in assay [1] amounted to 384. Moreover, the inhibition in assay [1] was 25.8% (active); in assay [3] it was -13.7% (inactive); in assay [7], 2.58% (inactive); in assay [8], 18.3% (inactive). Also, the inhibition of aggregation in assay [2] is 21.2% (inactive). Also, the nuclei count in assay [2] amounted to 81.3%; in assay [3], 108%. The fluorescence slope in assay [4] was -0.453 (inactive). For the same compound, in assay [5], the NADPH fluorescence slope is -2.3e-05 (inactive). In addition, the slope in assay [6] was 0.00191 (inactive).

For `CCc1ccc(C2CC(c3ccccc3)n3ncnc3N2)cc1` (centres undefined), the cell count in assay [1] turned out to be 626. The inhibition is 1.1% (inactive) in assay [1], -22.9% (inactive) in assay [3], 13.8% (inactive) in assay [7] and 28.3% (inactive) in assay [8]. Further, in assay [2], the inhibition of aggregation is 25.1% (inactive). The nuclei count in assay [2] worked out at 72%; in assay [3], 70.6%. In addition, in assay [4], the fluorescence slope is -0.586 (inactive). The NADPH fluorescence slope in assay [5] was -3.4e-05 (inactive). In assay [6], the slope was 0.00702 (inactive).

`Cc1c(C(=O)OCc2ccccc2)[nH]c2c1C(=O)CC(c1ccco1)C2` (centres undefined): the cell count in assay [1] was 721. Moreover, the inhibition in assay [1] was 12.7% (inactive); in assay [3] it was -63.1% (inactive); in assay [7] it was 45.4% (inactive); in assay [8], 80.4% (active). The inhibition of aggregation in assay [2] is -170% (inactive). Besides, the nuclei count in assay [2] was determined as 3.7%; in assay [3], 107%. Moreover, in assay [4], the fluorescence slope is -0.569 (inactive). Moreover, in assay [5], the NADPH fluorescence slope was -1.8e-05 (inactive). Moreover, the slope in assay [6] is 0.00645 (inactive).

In the case of `O=C1CCCN1Cc1ncnn1-c1ccccc1`, the cell count in assay [1] was found to be 453. Also, the inhibition in assay [1] is -1.8% (inactive); in assay [3], -85.8% (inactive); in assay [7] it was 7.63% (inactive); in assay [8] it was 3.72% (inactive). The inhibition of aggregation in assay [2] was 10.2% (inactive). For the same compound, the results for the nuclei count in assay [2] and in assay [3] were 114% and 131%, respectively. Moreover, the fluorescence slope in assay [4] is -0.349 (inactive). The NADPH fluorescence slope in assay [5] is -6.8e-05 (inactive). In assay [6], the slope was 0.00512 (inactive).

For `CC1CCc2c(sc(N)c2C(N)=O)C1` (centres undefined), the cell count in assay [1] amounted to 722. Moreover, the inhibition in assay [1] is -4.4% (inactive); in assay [3], 16.5% (inactive); in assay [7] it was 5.07% (inactive); in assay [8], 6.01% (inactive). Besides, the inhibition of aggregation in assay [2] was 6.1% (inactive). The results for the nuclei count in assay [2] and in assay [3] were 88.3% and 98.4%, respectively. Moreover, in assay [4], the fluorescence slope was -0.371 (inactive). For the same compound, the NADPH fluorescence slope in assay [5] was -1.7e-06 (inactive). In addition, in assay [6], the slope was 0.00501 (inactive).

`CCCC(=O)Nc1c2c(nn1-c1ccc(OC)cc1)CS(=O)C2` (centres undefined): the cell count in assay [1] was 472. Further, the inhibition in assay [1] is 4.2% (inactive); in assay [3], -70.5% (inactive); in assay [7] it was 10.8% (inactive); in assay [8] it was 22.2% (inactive). In addition, the inhibition of aggregation in assay [2] was -25.4% (inactive). The results for the nuclei count in assay [2] and in assay [3] were 117% and 100%, respectively. In addition, the fluorescence slope in assay [4] is -0.476 (inactive). In addition, in assay [5], the NADPH fluorescence slope is -3.3e-05 (inactive). The slope in assay [6] is 0.00523 (inactive).

As to `CCOC(=O)N1CCC(NC(=O)Cn2c3c(c(-c4ccccc4Cl)cc2=O)CCC3)CC1`, the cell count in assay [1] is 528. The inhibition is -3.3% (inactive) in assay [1], -105% (inactive) in assay [3], 9.23% (inactive) in assay [7] and 30.1% (inactive) in assay [8]. In assay [2], the inhibition of aggregation is 4.5% (inactive). Moreover, the nuclei count worked out at 98.3% in assay [2] and 120% in assay [3]. In addition, the fluorescence slope in assay [4] is -0.54 (inactive). In assay [5], the NADPH fluorescence slope is -2.2e-05 (inactive). In addition, in assay [6], the slope is 0.00573 (inactive).

Take `COc1ccc(CCNC(=O)CCN2C(=O)C3CC=CCC3C2=O)cc1OC` (centres undefined): the cell count in assay [1] amounted to 308. Moreover, the inhibition was -1.1% (inactive) in assay [1], -53.4% (inactive) in assay [3], 3.55% (inactive) in assay [7] and -2.15% (inactive) in assay [8]. Besides, the inhibition of aggregation in assay [2] is -8.1% (inactive). For the same compound, the nuclei count in assay [2] is 83.4%; in assay [3], 103%. For the same compound, in assay [4], the fluorescence slope was -0.605 (inactive). Further, the NADPH fluorescence slope in assay [5] was -1.9e-06 (inactive). Besides, the slope in assay [6] is 0.00675 (inactive).

Take `O=C1CC(c2ccccc2)n2nc(NC(=O)c3ccccn3)nc2N1` (centres undefined): the cell count in assay [1] is 565. The inhibition in assay [1] is 3.3% (inactive); in assay [3], 16.2% (inactive); in assay [7], 9.98% (inactive); in assay [8] it was 27.1% (inactive). For the same compound, the inhibition of aggregation in assay [2] is -11.8% (inactive). In addition, the nuclei count turned out to be 108% in assay [2] and 106% in assay [3]. Also, the fluorescence slope in assay [4] was -0.605 (inactive). For the same compound, the NADPH fluorescence slope in assay [5] is -3.9e-05 (inactive). Also, the slope in assay [6] is 0.00587 (inactive).

`CCOC(=O)Nc1cc(OC)c(OC)cc1Cc1nccc2cc(OC)c(OC)cc12`: the cell count in assay [1] amounted to 444. Also, the inhibition in assay [1] was -1.8% (inactive); in assay [3] it was -20.1% (inactive); in assay [7], -7.98% (inactive); in assay [8], 5.89% (inactive). The inhibition of aggregation in assay [2] is -1.2% (inactive). The results for the nuclei count in assay [2] and in assay [3] were 111% and 173%, respectively. In addition, the fluorescence slope in assay [4] is -0.532 (inactive). Besides, the NADPH fluorescence slope in assay [5] is 4.5e-06 (inactive). Further, in assay [6], the slope is 0.00447 (inactive).

For `CCNC(=O)C1CC(=O)N(Cc2ccc3c(c2)OCO3)C(=Nc2ccc(F)cc2)S1` (centres undefined), the cell count in assay [1] is 705. For the same compound, the inhibition in assay [1] was -0.8% (inactive); in assay [3], -83.7% (inactive); in assay [7], -2.28% (inactive); in assay [8], 16% (inactive). Besides, the inhibition of aggregation in assay [2] is -38.8% (inactive). In addition, the nuclei count in assay [2] is 109%; in assay [3], 98%. In addition, the fluorescence slope in assay [4] is -0.471 (inactive). Also, the NADPH fluorescence slope in assay [5] is -0.000221 (inactive). In assay [6], the slope is 0.00631 (inactive).

Consider `COc1ccc(C2CC(C(F)(F)F)n3ncc(C(=O)NCc4cccnc4)c3N2)cc1OC` (centres undefined), for which the cell count in assay [1] is 313. Further, the inhibition was 0.3% (inactive) in assay [1], 8% (inactive) in assay [3], 5.88% (inactive) in assay [7] and 20.9% (inactive) in assay [8]. For the same compound, the inhibition of aggregation in assay [2] is 8.9% (inactive). The nuclei count in assay [2] came to 57.1%; in assay [3], 91.9%. The fluorescence slope in assay [4] was -0.388 (inactive). Also, the NADPH fluorescence slope in assay [5] is -3.2e-05 (inactive). Further, the slope in assay [6] is 0.00287 (inactive).

In the case of `COc1ccc(C(=O)NCc2ccccc2OC)cc1`, in assay [1], the cell count came to 590. Besides, the inhibition in assay [1] is -0.6% (inactive); in assay [3], -25.9% (inactive); in assay [7], -2.6% (inactive); in assay [8] it was -7.58% (inactive). The inhibition of aggregation in assay [2] is -15.5% (inactive). The nuclei count came to 107% in assay [2] and 111% in assay [3]. Further, the fluorescence slope in assay [4] is -0.47 (inactive). Besides, the NADPH fluorescence slope in assay [5] is -0.000293 (inactive). Moreover, in assay [6], the slope is 0.00583 (inactive).

Consider `O=C(Oc1cc2oc(=O)c3c(c2cc1Cl)CCCC3)c1ccco1`, for which the cell count in assay [1] is 532. Further, the inhibition was -14.1% (inactive) in assay [1], -50.1% (inactive) in assay [3], 4.58% (inactive) in assay [7] and 7.41% (inactive) in assay [8]. Also, in assay [2], the inhibition of aggregation is -4.9% (inactive). Moreover, the nuclei count in assay [2] was determined as 101%; in assay [3] it was 148%. Further, in assay [4], the fluorescence slope is -0.14 (inactive). The NADPH fluorescence slope in assay [5] is -2.3e-05 (inactive). In assay [6], the slope is 0.00588 (inactive).

Broadly, the inhibition is the change of the read-out against control, counted positive when it falls.
